Source: PubChem
Hits are enriched below; roughly 28% of the tested compounds scored in any of these assays.
PTK2B oligo ant = antagonists of human Pyk2 oligomerization. Q14289. Q293 cells, Pyk2 FERM NanoBiT luminescence; stronger effect = lower value. z-score (the deposit names both 25 µM and 10 µM). actives 0.83% (n = 99,000);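 active = Z-score of -3 or lower, scaled per plate to the spread of control and sample wells; inactive = z-score above -3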;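 also: negative z-score means lost luminescence so less FERM oligomerization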
CYP2C19 activ = cytochrome P450 2C19 (human) activation; recombinant CYP2C19, luciferin-H EGE luminescence; stronger effect = higher value; 0 = fully inhibited enzyme, 1 = untreated enzyme; activation factor at 5 µM; 96,000 tested, under 10 active; P33261;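 active = activation factor of at least 2 at 5 µM in the primary screen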;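 also: 0 = wells with 2.5 mM tranylcypromine and 1 = vehicle-only wells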
Target sequence (P33261 whole entry, looked up): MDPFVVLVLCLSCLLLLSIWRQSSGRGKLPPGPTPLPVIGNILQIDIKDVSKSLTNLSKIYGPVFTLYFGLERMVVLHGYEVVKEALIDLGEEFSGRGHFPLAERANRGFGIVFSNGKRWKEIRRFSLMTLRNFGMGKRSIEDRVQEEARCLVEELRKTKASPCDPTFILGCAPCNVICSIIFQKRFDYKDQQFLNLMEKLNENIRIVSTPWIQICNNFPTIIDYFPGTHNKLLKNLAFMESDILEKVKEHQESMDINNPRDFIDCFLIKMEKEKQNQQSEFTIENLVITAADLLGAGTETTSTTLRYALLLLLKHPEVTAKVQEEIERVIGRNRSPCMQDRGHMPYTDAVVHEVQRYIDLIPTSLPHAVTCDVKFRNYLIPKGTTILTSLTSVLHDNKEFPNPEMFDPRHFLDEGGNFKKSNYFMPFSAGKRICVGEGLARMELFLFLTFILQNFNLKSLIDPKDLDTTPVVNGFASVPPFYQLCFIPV
CYP2C19 inh = blocks human cytochrome P450 2C19 | P33261 | CYP2C19 Supersomes, luciferin-H EGE luminescence, 30 min | inhibition, % at 5 µM | actives 21% (n = 96,000);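 active = CYP2C19 inhibition above a set limit at 5 µM in the primary screen, cut at about 50% in these data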;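 also: plate controls were negative control wells for no effect and 2.5 mM tranylcypromine positive control for full effect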
CYP2C9 activ = activators of human CYP2C9. activation factor at 5 µM. AID 1024. P11712. recombinant CYP2C9, luciferin-H conversion, luminescence; stronger effect = higher value; factor 1 = untreated enzyme, 0 = blocked. actives 1.4% (n = 96,000);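 active = activation factor of 2 or more for CYP2C9 at a 5 µM dose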;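 also: 0 = sulfaphenazole-blocked wells and 1 = vehicle-only wells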
CYP2C9 inh = inhibitors of human CYP2C9; actives 20% (n = 96,000); CYP2C9 Supersomes, luciferin-H conversion, luminescence; inhibition, % at 5 µM; P11712;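 active = blocking of liver enzyme CYP2C9 beyond about 50% at 5 µM, limit read from the data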
An asterisk follows results filed as active; / = no result given.

SMILES | PTK2B oligo ant | CYP2C19 activ | CYP2C19 inh | CYP2C9 activ | CYP2C9 inh
O=C(Nc1ccon1)c1ccccc1F | -0.12 | 0.9 | 10.8 | 0.9 | 7.9
CCCCNC(=O)c1onc(CSc2ccc(F)cc2)c1C(=O)O | / | 0.9 | 6.3 | 0.4 | 58.0*
Cc1nn2c(-c3cccc(NC(=O)CSc4nc5ccccc5o4)c3)nnc2c2ccccc12 | -1.72 | 0 | 98.4* | 0.1 | 92.4*
Cc1ccc(C(=O)Nc2cccnc2)cc1NC(=O)c1ccco1 | 0.13 | 1.1 | -5.5 | 0.5 | 54.3*
CCN(CC)CCCNC(=O)Cc1c(C(=O)O)n(C)c2ccccc12 | -0.59 | 1 | -0.5 | 1.2 | -18.3
COC(=O)c1cc(NC(=O)CC2NC3CCCCC3NC2=O)cc(C(=O)OC)c1 (stereo not drawn) | -0.31 | 0.8 | 20.4 | 0.9 | 8.9
Cc1c(C(=O)Nc2ccncc2)oc2c1C(=O)CC(C)(C)C2 | 0.03 | 0 | 99.0* | 0.1 | 93.6*
CC(C)N(C(=O)C(=O)c1cccn1-c1ccccc1C#N)C(C)C | -0.39 | 0.5 | 54.2* | 0.7 | 27.2
CC(=O)n1nc(-c2ccco2)nc1SCc1ccccc1 | / | 0.3 | 66.2* | 0.7 | 30.9
COc1ccc(N(CC(=O)NC2CCCC2)C(=O)c2ccc(N3CCCCC3)nc2)cc1 | 0.55 | 0.9 | 10.7 | 0.2 | 78.2*
O=C(Nc1ccccc1Sc1ccccc1)c1ccccc1 | -1.49 | 0.1 | 86.0* | 0.2 | 77.4*
Cn1c2c(c(=O)n(C)c1=O)CN(Cc1ccc3c(c1)OCO3)CN2 | 1.2 | 1 | 1.5 | 1.1 | -9.3
COC(=O)c1cccc(NC(=O)CCCOc2ccccc2)c1 | 1.6 | 0.2 | 80.2* | 0.4 | 59.2*
Cc1ccc(C)c(N2CCN(C(=O)C3CCCN(S(=O)(=O)c4c(C)noc4C)C3)CC2)c1 (stereo not drawn) | / | 0.3 | 73.7* | 0.1 | 92.6*
CCOc1ccc(OCC)c(NC(=O)C2CCCN(S(=O)(=O)c3c(C)n[nH]c3C)C2)c1 (stereo not drawn) | / | 0.5 | 45.4 | 0.4 | 63.5*
CN1CCN(NC(=O)c2cccc(Br)c2)CC1 | -0.71 | / | / | / | /
Cc1ccc(N2C(=O)c3ccc(C(=O)N4CCN(c5ccccc5F)CC4)cc3C2=O)cc1 | / | 0.9 | 8.9 | 0.9 | 6.0
CCNc1nc(NCC)n2c(SCc3ccc(F)cc3)nnc2n1 | 0.05 | 0 | 96.2* | 1 | 2.7
COc1ccccc1OCc1ccc(C(=O)N2N=C(C(F)F)CC2(O)C(F)F)o1 (stereo not drawn) | -0.11 | 0.7 | 33.5 | 0.3 | 72.7*
Cn1c(-c2cccc(OCc3ccccc3)c2)nc2c1c(=O)[nH]c(=O)n2Cc1ccccc1 | -0.71 | 1 | 4.6 | 0.5 | 54.2*
COc1ccc(C2C(C(=O)N3CCCCC3)CCC(=O)N2c2cc(OC)c(OC)c(OC)c2)cc1 (stereo not drawn) | 0.45 | / | / | / | /
Cc1cc(SCCC(=O)O)nc2c(C)cccc12 | 1.11 | 0.9 | 6.5 | 0.8 | 17.1
O=C1C(=O)N(Cc2cccnc2)C(c2ccccn2)/C1=C(/O)c1ccc(F)cc1 (stereo not drawn) | 0.09 | 1.1 | -7.2 | 0.3 | 71.0*
COC(=O)c1cc(OC)c(OC)cc1-n1cnc2cc(OC)c(OC)cc2c1=O | 0.57 | 1 | 0.5 | 0.9 | 6.9
COC(=O)C1=C2SC(C)C(=O)N2C(N)=C(C#N)C1c1cc(OC)c(OC)c(OC)c1 (stereo not drawn) | -0.54 | 0.9 | 11.6 | 0.8 | 24.1
SMILES | PTK2B oligo ant | CYP2C19 activ | CYP2C19 inh | CYP2C9 activ | CYP2C9 inh
CCCn1c(SCC(=O)NCc2ccco2)nnc1C(C)C | 0.52 | 1.2 | -16.3 | 1.2 | -16.0
CCOC(=O)N(C)c1ccc(C(O)(C(F)(F)F)C(F)(F)F)cc1 | -0.65 | 0.6 | 38.9 | 0.5 | 47.1
O=C1Nc2c(c(=O)[nH]c(=O)n2-c2ccccc2F)C(C(F)(F)F)(C(F)(F)F)N1 | -0.4 | / | / | / | /
CCOC(=O)CSC(CC)C(=O)Nc1nnc(CC)s1 (stereo not drawn) | / | 1 | -3.9 | 0.6 | 42.2
Cc1cccc(C(C)Nc2ccc([N+](=O)[O-])cn2)c1 (stereo not drawn) | -1.22 | 0.5 | 48.8 | 0.3 | 74.8*
CC1Cc2nc(SCC(=O)OCc3ccccc3)n(C)c(=O)c2S1 (stereo not drawn) | / | 0.1 | 87.1* | 0.2 | 76.6*
Clc1ccccc1OCCCCn1ccnc1 | 0.32 | 0 | 100.0* | 0 | 96.1*
CCOC(=O)c1ccccc1NC(=O)CSc1nnc(COc2ccccc2C)n1C | -0.72 | 0.6 | 40.8 | 1.3 | -33.9
CC(C)Cn1cc(C(=O)N2CCN(c3ccccn3)CC2)c2c3ccccc3n(C)c2c1=O | -0.29 | 0.7 | 32.3 | 0.2 | 78.3*
CCOC(=O)N1CCN(C(=O)c2cc3cc(Br)ccc3oc2=O)CC1 | / | 0.9 | 12.9 | 1 | 2.0
S=c1[nH]nc(-c2ccc3ccccc3n2)o1 | 0.05 | 0.8 | 17.3 | 0.5 | 53.3*
CCOC(=O)c1nnn(CC(=O)Nc2cc(F)ccc2F)c1C(=O)OCC | -1.71 | 0.3 | 68.2* | 0.6 | 43.6
CC(=O)Nc1ccc(S(=O)(=O)NCc2cn3c(C)csc3n2)cc1 | 0.06 | / | / | / | /
c1ccc(Cn2nnc3c(Nc4ccc5c(c4)OCO5)nc(C4CC4)nc32)cc1 | -0.9 | 0.9 | 7.4 | 0.6 | 36.3
CCN(CCO)c1ncnc2c1sc1nc(C(C)C)c3c(c12)CC(C)(C)OC3 | -0.76 | 0.8 | 16.8 | 0.2 | 75.5*
COc1ccc(C)cc1S(=O)(=O)NCCC1=CCCCC1 | -1.07 | 0.6 | 35.5 | 0.7 | 34.8
Cc1ccc(C2C(=O)N(C3CCC(C)CC3)CC(=O)N2C2CC2)cc1 (stereo not drawn) | 1.21 | 0.9 | 7.8 | 1.9 | -88.6
Cc1cc(S(=O)(=O)NCC(c2ccccc2)c2ccccc2)ccc1-n1cnnn1 | -0.59 | 1.1 | -5.1 | 1 | -4.6
Cc1cc(C(C)(C)C)cc(S(=O)(=O)NCC(=O)O)c1C | -0.75 | 0.9 | 13.9 | 2.3* | -134.5
CCSc1nnc(NC(=O)CSc2nc3c(c(=O)n2CC)SC(C)C3)s1 (stereo not drawn) | -2.61 | 1 | 2.8 | 0.6 | 38.3
COc1cccc(CC(NC(C)=O)C(=O)NC2CCN(S(=O)(=O)c3ccc4ccccc4c3)CC2)c1 (stereo not drawn) | 0.49 | 1 | -1.2 | 1 | -4.6
COc1ccc(C2C(C(C)=O)=C(C)N=c3s/c(=C/c4ccc5c(c4)OCO5)c(=O)n32)cc1 (stereo not drawn) | / | 0.9 | 8.3 | 0.8 | 16.1
CC(=O)N(C(C)=O)c1c(C#N)c(C)n(-c2ccccc2)c1C(=O)c1ccccc1 | 1.01 | 0.3 | 71.1* | 0.9 | 9.0
CCOC(=O)/C(N=Nc1c(Br)cc(Br)cc1Br)=C(\C)O | -0.65 | 0.8 | 17.7 | 0.8 | 22.2
O=C(NCc1ccco1)c1cc(S(=O)(=O)N2CCCc3ccccc32)ccc1Cl | 0.1 | 0.2 | 80.9* | 0.6 | 39.7
CC1(C)CC2(CCO1)CNC(=O)O2 (stereo not drawn) | 0.06 | 1.1 | -10.0 | 1 | 1.2
Cc1cc(C)c(C#N)c(SCC(=O)Nc2ccccc2C(N)=O)n1 | -1.09 | 0.7 | 30.9 | 1 | 1.8
COc1ccc(C(=O)C/C(=C\C(=O)c2ccc(C)cc2)c2ccccc2)cc1 | -0.31 | 0.5 | 47.8 | 0.3 | 74.2*
